Results filed as inconclusive are left out. Values without a mark were called inactive. Calls of active or inactive are those of the source. The call rests on the fitted dose curve; in most records, active means well fitted cell-killing curve with a large enough effect in the repeat runs; inconclusive means weak or mixed curves; inactive means flat fitted curve, though single readings scatter.
Experiment: qHTS RealTime-Glo MT Cell Viability Assay in HepG2 cells - 16 hour (AID 1224885); further: nearly all actives have a fitted effect of over 50% in size
Conditions: RealTime-Glo luminescence; series mostly up to 76.8 µM
Excerpt: U.S. Tox21 Program National Center for Advancing Translational Sciences [NCATS] NIH Chemical Genomics Center [NCGC] U.S. Environmental Protection Agency [EPA] National Institutes of Environmental Health Sciences [NIEHS] National Toxicology Program [NTP] U.S. Food and Drug Administration [FDA] Tox21 Assay Overview: Measure of cell viability is critical in the cell-base assay. Analysis of cell viability is necessary for the characterization of cell responses to cytotoxic drugs and environmental stress. A RealTime-Glo MT Cell Viability Assay to monitor cell viability in real time of continues cell culture during 40 hours of compound treatment was used to screen Tox21 10K library compounds in HepG2 cells. The RealTime-Glo MT Cell Viability Assay is a nonlytic, homogeneous, bioluminescent method to measure cell viability in real time using a simple, plate-based method. The assay involves adding NanoLuc luciferase and a cell-permeant prosubstrate to cells in culture. Viable cells reduce the proprietary prosubstrate to generate a substrate for NanoLuc luciferase. This substrate diffuses from cells into the surrounding culture medium, where it is rapidly used by the NanoLuc Enzyme to produce a luminescent signal. The signal correlates with the number of viable cells, making the assay well suited for cytotoxicity studies.
Tox21 Assay Protocol Summary: The mixture of HepG2 cell suspension and reagents were dispensed at 600cells/6 ul/well in 1536-well tissue culture treated black solid bottom plates using a Multidrop dispenser. After the assay plates were incubated at a 37 C/5% CO2 incubator for 5 hours, 23 nL of compounds dissolved in DMSO, positive and negative controls was transferred to the assay plate by a pintool work station. The plates were incubated at 37 C for 40 hours. The luminescence intensity were measured at 0h, 8h, 16h, 24h, 32h and 40h time points using ViewLux plate reader during compound treatment.
On the % scale 0 is the no-effect control and ±100 the full control effect.

Structure (SMILES) | outcome | activity change, negative = cytotoxic
C1=COCCC1 | inactive | 
Clc1ccccc1-c1nc(-c2ccncc2)no1 | inactive | 
O=C(OCCN1CCOCC1)c1cccnc1Nc1cccc(C(F)(F)F)c1 | inactive | 
O=C(O)c1c2ccccc2cc2ccccc12 | inactive | 
OCC(O)c1ccccc1 (stereo not given) | inactive | 
O=C(c1ccco1)N1CCNCC1 | inactive | 
Sc1nc(S)nc(S)n1 | inactive | 
Cc1cc(C)n(CO)n1 | inactive | 
CC[C@H](NC(C)C)[C@H](O)c1ccc(O)c2[nH]c(=O)ccc12 | inactive | 
C=C[Si]1(C)O[Si](C)(C=C)O[Si](C)(C=C)O[Si](C)(C=C)O1 (stereo not given) | inactive | 
N#CCCCC(C#N)CCC#N (stereo not given) | inactive | 
Clc1cc(Cl)c2c(c1)N=C1CCCCCN1C2 | inactive | 
CCCCCCCCCCCCSCCOCCO | inactive | 
Nc1ccc(F)cc1F | inactive | 
O=C(O)c1ccc2c(c1)nc(C(=O)NC1CCN(C3CC3)CC1)n2Cc1cc(-c2ccc(Cl)s2)on1 |  | -5.36% [at 15.8 µM]
CC(C(=O)O)c1ccc(/C=C2\CCCCC2=O)cc1 (stereo not given) | inactive | 
Cc1c(Cl)cccc1[N+](=O)[O-] | inactive | 
Cc1cc(SC2=C(O)C[C@@](CCc3ccc(N)cc3)(C(C)C)OC2=O)c(C(C)(C)C)cc1CO | inactive | 
Cc1c(Nc2ncccc2C(=O)O)cccc1C(F)(F)F | inactive | 
COc1ccc(C(=O)c2ccc(C)cc2)c(O)c1 | inactive | 

Structure (SMILES) | outcome | activity change, negative = cytotoxic
CC(O)CN (stereo not given) | inactive | 
COc1cc(CNC(=O)CCCC/C=C/C(C)C)ccc1O | inactive | 
CCOC(C)OCC | inactive | 
CCOc1ccc2c(c1)C(C)CC(C)(C)N2 (stereo not given) | inactive | 
COc1ccc(C(=O)Nc2ccccc2)cc1[N+](=O)[O-] | inactive | 
COc1ccc(CN(CCN(C)C)c2ncccn2)cc1 | inactive | 
COC(=O)Cc1cccc2ccccc12 | inactive | 
CC(=O)c1cccnc1 | inactive | 
CC(C)(C(=O)O)c1ccc(C(O)CCCN2CCC(C(O)(c3ccccc3)c3ccccc3)CC2)cc1 (stereo not given) | inactive | 
C/C(=C(\CCO)SS/C(CCO)=C(\C)N(C=O)Cc1cnc(C)nc1N)N(C=O)Cc1cnc(C)nc1N | inactive | 
O=C(OCCOCCOCCOC(=O)c1ccccc1)c1ccccc1 | inactive | 
CC(=O)CC/C=C(\C)CC/C=C(\C)CC/C=C(\C)CCC=C(C)C | inactive | 
Nc1ccc(C(=O)Oc2ccccc2)c(O)c1 | inactive | 
CC1(C)[C@@H]2CC[C@]3(C2)[C@@H]1C(=O)CCC3(C)C | inactive | 
O=Cc1ccc([N+](=O)[O-])cc1 | inactive | 
CCCCOc1ccc(N)cc1 | inactive | 
Clc1nc2ccccc2nc1Cl | inactive | 
CC(C)CCCCCCCOC(=O)c1ccc(C(=O)OCCCCCCCC(C)C)c(C(=O)OCCCCCCCC(C)C)c1 | inactive | 
Nc1ccccc1Nc1ccccc1 | inactive | 
Cc1cc(N)n(-c2ccccc2)n1 | inactive | 

From PubChem BioAssay (Tox21)
